This is an account of results in PubChem BioAssay (Tox21).

Test [1] is described as follows: Nuclear factor erythroid 2-related factor 2/antioxidant responsive element (Nrf2/ARE) small molecule agonists: qHTS cell viability counter screen in human keratinocytes (AID 1919968; active means well fitted curve in the direction sought with a large enough effect in the repeat runs; an effect the other way counts as inactive or inconclusive; further: nearly all actives have a fitted effect of over 55% in size). In a few lines:
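In human HaCaT keratinocytes stably expressing an ARE-driven luciferase, compound exposure lasted 23 h at 37 C under 5% CO2. Viable cells are quantified with a protease-based fluorogenic reagent (CellTiter-Fluor) read 1 h after addition.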

Test [2] can be described thus: Nuclear factor erythroid 2-related factor 2/antioxidant responsive element (Nrf2/ARE) small molecule agonists: luciferase reporter gene qHTS assay in human keratinocytes (AID 1919969). Further: nearly all actives have a fitted effect of over 35% in size. Further: potency means the concentration at half of the fitted maximal effect.
Test [3] addresses Gonadotropin-releasing hormone receptor (Homo sapiens) (UniProt P30968). Nature of the test: Human gonadotropin-releasing hormone receptor (GnRHR) small molecule agonists, calcium flux assay in GnRHR-HEK293 cells (AID 1920063). Further: nearly all actives have a fitted effect of over 35% in size. In a few lines: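 Intracellular calcium rise is the read-out: engineered human GnRHR HEK293 cells, dye-loaded, are exposed to DMSO-dissolved compounds and fluorescence at Ex/Em 480/540 is tracked for 3 min.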
For orientation: A change in cytosolic calcium serves as a functional read-out for many receptors and channels.

The target in test [4] is KiSS-1 receptor (Homo sapiens) (UniProt Q969F8). Nature of the test: Human kisspeptin (KISS1R) small molecule agonists, calcium flux assay in KISS1R-HEK293 cells (AID 1920064; active means well fitted curve in the direction sought with a large enough effect in the repeat runs; an effect the other way counts as inactive or inconclusive). The method, boiled down:
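Concentration-response testing used 15 concentrations in triplicate on human KISS1R-expressing HEK293 cells. Calcium-dependent fluorescence (Ex/Em 480/540) was followed kinetically for 3 min after compound transfer.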

A short description of test [5]: G protein-coupled receptor (GPCR) small molecule agonists, calcium flux assay: HEK293 wild type cell line counter screen (AID 1920065). The method, boiled down:
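Fluorescence intensity signals activation. After overnight (18 h) culture and a 1 h calcium dye load at 37 C, compounds are added by pin tool and the plate read at 480/540 nm for 3 min in 1 s steps.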

A short description of test [6]: p53 small molecule agonists, cell-based qHTS assay with human liver microsomes (AID 1963577).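 Further: p53 response element beta-lactamase reporter cells with liver microsomes plus NADPH.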 In a few lines:
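16 h, 37 C exposure of p53RE-bla cells to compounds with human liver microsomes and NADPH (0.5 mg/mL final each); detection via LiveBLAzer mixture, 2 h dark at room temperature.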
On the technique in general: Quantitative high-throughput screening tests each substance at several concentrations.

The nature of test [7]: p53 small molecule agonists, cell-based qHTS assay with rat liver microsomes (AID 1963578). The method, boiled down:
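With rat liver microsomes and NADPH present (0.5 mg/mL final each), p53RE-bla cells are treated with compound for 16 h at 37 C. LiveBLAzer detection mixture is then applied for 2 h at room temperature in the dark.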

Test [8] can be described thus: p53 small molecule agonists, cell-based qHTS assay with human liver microsomes: qHTS cell viability counter screen (AID 1963579). Further: nearly all actives have a fitted effect of over 45% in size. The method, boiled down: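 In this multiplexed counter screen, the reporter plates were subsequently treated with CellTiter-Glo so that cell viability, reflected by luminescence, could be recorded for p53RE-bla cells dosed 16 h with compounds under microsomal activation (HLM and NADPH).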

Test [9] is described as follows: p53 small molecule agonists, cell-based qHTS assay with rat liver microsomes: qHTS cell viability counter screen (AID 1963580). Further: nearly all actives have a fitted effect of over 45% in size. In a few lines: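 Cytotoxicity counter screen: intracellular ATP read by CellTiter-Glo luminescence in the p53 reporter wells. HCT-116 p53RE-bla cells were treated for 16 h at 37 C alongside rat liver microsomes and NADPH, each 0.5 mg/mL final.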

A short description of test [10]: p53 small molecule agonists, cell-based qHTS assay: qHTS cell viability counter screen (AID 1963581). Further: nearly all actives have a fitted effect of over 45% in size. The method, boiled down:
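Luminescence from CellTiter-Glo, reflecting ATP content, serves as the cytotoxicity measure; it is taken after the 2 h reporter substrate step in HCT-116 p53RE-bla cells dosed for 16 h at 37 C.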

The target in test [11] is 5-hydroxytryptamine receptor 2A (Homo sapiens) (UniProt P28223). Nature of the test: 5-hydroxytryptamine receptor 2A (HTR2A) small molecule agonists, cell-based qHTS assay (AID 1963587). Further: nearly all actives have a fitted effect of over 30% in size. The method, boiled down: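 Kinetic calcium-flux fluorescence (2 min, 1 sec intervals) after compound addition in agonist mode. HTR2A-CHO cells were cultured 18 h, then dye-loaded 1 h at 37 C.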

Test [12] concerns the target Muscarinic acetylcholine receptor M1 (Homo sapiens) (UniProt P11229). As to the kind of experiment: Cholinergic receptor muscarinic 1 (CHRM1) small molecule antagonists, cell-based qHTS assay (AID 1963588). Further: nearly all actives have a fitted effect of over 40% in size. The method, boiled down: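 Compounds were tested at 15 concentrations in three independent runs. Dye-loaded CHRM1-CHO cells were exposed 5 min at room temperature before stimulation by acetylcholine added at 50nM. Intracellular calcium was read kinetically on FDSS for 3 min.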

Test [13] shares this target. As to the kind of experiment: Cholinergic receptor muscarinic 1 (CHRM1) small molecule agonists, cell-based qHTS assay (AID 1963589). Further: nearly all actives have a fitted effect of over 35% in size. In a few lines:
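Fluorescent calcium dye reports M1 activation in stably transfected CHO cells. Compounds, 15 concentrations, added after 1 h dye loading at 37 C; kinetic reading at 1 sec intervals.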

Test [14] can be described thus: cAMP Responsive Elements (CRE) small molecule agonists, cell-based qHTS assay (AID 1963590). In a few lines: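 Compound exposure lasted 3 h at 37 C/5% CO2 in CRE-bla HEK 293T cells grown in assay medium with 10% dialyzed FBS and 25 mM HEPES. Reporter signal came from LiveBLAzer B/G FRET substrate, 2 h, room temperature.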
Test [15] can be described thus: cAMP Responsive Elements (CRE) small molecule antagonists, cell-based qHTS assay (AID 1963591; active means well fitted inhibition curve with a large enough effect in the signal ratio in the repeat runs, not every such curve was filed as active; the % refers to the signal ratio). The method, boiled down:
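Stimulation used NKH477 at a final 0.25 uM for 3 h in compound-treated CRE-bla HEK293T cells, seeded 18 h beforehand. Reporter activity was measured with LiveBLAzer B/G FRET substrate after 2 h at room temperature.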

For test [16], the target named is Beta-2 adrenergic receptor (Homo sapiens) (UniProt P07550). As to the kind of experiment: Adrenergic beta2 receptor (ADRB2) small molecule antagonists, cell-based qHTS assay (AID 1963592). Further: series mostly up to about 92 µM; nearly all actives have a fitted effect of over 50% in size. In a few lines:
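Assay format: CHO-ADRB2 cells, 18-20hr seeding at 37C/5% CO2, then compound plus 1nM isoproterenol agonist mix for 0.5hr RT. Homogeneous time-resolved fluorescence cAMP detection after 1hr, expressed as 665/615 nm ratio.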

For test [17] the target is unchanged. Nature of the test: Adrenergic beta2 receptor (ADRB2) small molecule agonists, cell-based qHTS assay (AID 1963593).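 Further: CHO cells stably overexpressing human ADRB2.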 In a few lines: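 CHO cells stably over-expressing ADRB2 were plated overnight at 37C, then dosed with compounds plus a stimulation mix containing 100uM IBMX and 25uM Ro-20-1724 for 0.5hr at room temperature. cAMP was measured by HTRF competition, 1hr.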

Test [18] has as its target D(2) dopamine receptor (Homo sapiens) (UniProt P14416). Nature of the test: Dopamine D2 receptor (DRD2) small molecule antagonists, cell-based qHTS assay (AID 1963595; active means well fitted inhibition curve with a large enough effect in the signal ratio in the repeat runs, with a control signal flat; the % refers to the signal ratio). The method, boiled down: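 Antagonist mode in DRD2-HEK293 cells: after compound addition with 0.1 mM Ro20-1724, cells received quinpirole (12 nM) and NKH477 (200 nM) for 30 min at room temperature; HTRF cAMP read after 1 h detection.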

Test [19] can be described thus: p53 small molecule agonists, cell-based qHTS assay (AID 1963582; active means well fitted activation curve with a large enough effect in the signal ratio in the repeat runs, not every such curve was filed as active; the % refers to the signal ratio). In a few lines: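 After plating, p53RE-bla cells sat 5 h in the incubator; compounds or DMSO vehicle were pinned in; a 16 h incubation at 37 C followed; FRET substrate was added and, 2 h later at RT, fluorescence was measured.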
Test [20] addresses D(2) dopamine receptor (Homo sapiens) (UniProt P14416). Nature of the test: Dopamine D2 receptor (DRD2) small molecule agonists, cell-based qHTS assay (AID 1963594). Further: nearly all actives have a fitted effect of over 35% in size. In a few lines:
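cAMP accumulation in DRD2-HEK293 cells measured by HTRF after 1 h detection; compounds added 10 min before NKH477 (200nM […]) forskolin-analogue stimulation, 30 min at room temperature, with Ro20-1724 present at 0.1 mM final.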

Several values for one entry are separate records, joined by “and”; a condition that tells them apart may be missing. Equal entries are not always repeated. Records with an inconclusive call do not appear. Activity calls are given as the source filed them. Unless noted, the call rests on the fitted dose curve.

D(2) dopamine receptor (Homo sapiens), sequence (P14416 whole entry, looked up): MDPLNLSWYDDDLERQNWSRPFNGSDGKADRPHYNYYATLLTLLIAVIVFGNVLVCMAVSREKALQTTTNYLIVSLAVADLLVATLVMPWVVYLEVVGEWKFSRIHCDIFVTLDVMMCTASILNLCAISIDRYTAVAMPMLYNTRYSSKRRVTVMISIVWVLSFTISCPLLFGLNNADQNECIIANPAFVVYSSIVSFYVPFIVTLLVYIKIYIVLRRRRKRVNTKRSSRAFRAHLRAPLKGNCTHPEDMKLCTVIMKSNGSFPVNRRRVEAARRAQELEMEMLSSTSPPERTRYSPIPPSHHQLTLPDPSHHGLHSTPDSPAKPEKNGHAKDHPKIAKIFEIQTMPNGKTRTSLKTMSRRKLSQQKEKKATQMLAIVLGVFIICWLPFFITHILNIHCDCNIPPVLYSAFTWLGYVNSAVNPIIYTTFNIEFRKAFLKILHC
5-hydroxytryptamine receptor 2A (Homo sapiens), sequence (P28223 whole entry, looked up): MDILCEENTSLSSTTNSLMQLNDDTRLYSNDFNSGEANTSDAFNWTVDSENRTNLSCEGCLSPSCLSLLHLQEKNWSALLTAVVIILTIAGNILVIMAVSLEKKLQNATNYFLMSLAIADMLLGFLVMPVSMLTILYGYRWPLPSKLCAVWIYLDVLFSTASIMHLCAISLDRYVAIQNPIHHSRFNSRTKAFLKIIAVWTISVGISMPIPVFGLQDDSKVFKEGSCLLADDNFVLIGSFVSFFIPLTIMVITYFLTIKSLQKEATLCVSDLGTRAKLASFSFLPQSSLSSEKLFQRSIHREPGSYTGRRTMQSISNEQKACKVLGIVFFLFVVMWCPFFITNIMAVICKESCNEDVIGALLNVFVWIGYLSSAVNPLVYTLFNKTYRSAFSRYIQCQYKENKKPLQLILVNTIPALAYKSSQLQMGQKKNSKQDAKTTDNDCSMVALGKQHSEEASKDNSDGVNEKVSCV
Beta-2 adrenergic receptor (Homo sapiens), sequence (P07550 whole entry, looked up): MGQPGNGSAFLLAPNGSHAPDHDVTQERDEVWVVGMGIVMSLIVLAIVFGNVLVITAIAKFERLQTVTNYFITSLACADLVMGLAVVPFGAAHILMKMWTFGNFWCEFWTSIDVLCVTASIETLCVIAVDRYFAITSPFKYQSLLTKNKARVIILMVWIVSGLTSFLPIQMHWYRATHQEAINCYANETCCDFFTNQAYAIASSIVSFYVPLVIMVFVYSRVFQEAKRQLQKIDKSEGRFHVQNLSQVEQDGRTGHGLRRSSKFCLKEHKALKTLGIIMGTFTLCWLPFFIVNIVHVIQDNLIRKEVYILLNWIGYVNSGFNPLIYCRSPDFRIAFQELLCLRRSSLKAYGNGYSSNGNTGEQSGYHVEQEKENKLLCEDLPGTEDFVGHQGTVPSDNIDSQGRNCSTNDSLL
Gonadotropin-releasing hormone receptor (Homo sapiens), sequence (P30968 whole entry, looked up): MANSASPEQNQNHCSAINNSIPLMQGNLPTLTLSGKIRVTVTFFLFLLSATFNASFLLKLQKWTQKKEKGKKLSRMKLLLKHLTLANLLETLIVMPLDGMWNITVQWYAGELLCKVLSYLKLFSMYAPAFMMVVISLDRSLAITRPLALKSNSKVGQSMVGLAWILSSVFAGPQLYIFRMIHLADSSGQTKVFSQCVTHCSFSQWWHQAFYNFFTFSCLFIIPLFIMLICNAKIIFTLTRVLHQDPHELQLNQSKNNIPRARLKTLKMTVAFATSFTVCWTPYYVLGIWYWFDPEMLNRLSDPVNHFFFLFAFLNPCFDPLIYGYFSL
KiSS-1 receptor (Homo sapiens), sequence (Q969F8 whole entry, looked up): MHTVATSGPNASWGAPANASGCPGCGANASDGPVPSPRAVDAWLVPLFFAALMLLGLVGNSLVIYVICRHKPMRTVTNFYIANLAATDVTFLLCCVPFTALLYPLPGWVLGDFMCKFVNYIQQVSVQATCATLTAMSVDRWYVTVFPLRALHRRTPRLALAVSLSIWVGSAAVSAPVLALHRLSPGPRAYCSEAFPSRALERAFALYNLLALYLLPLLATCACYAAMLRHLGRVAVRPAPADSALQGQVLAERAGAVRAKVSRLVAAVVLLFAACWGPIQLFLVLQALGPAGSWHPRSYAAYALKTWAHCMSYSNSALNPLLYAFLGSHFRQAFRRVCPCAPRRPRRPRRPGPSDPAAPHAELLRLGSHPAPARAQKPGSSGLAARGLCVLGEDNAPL
Muscarinic acetylcholine receptor M1 (Homo sapiens), sequence (P11229 whole entry, looked up): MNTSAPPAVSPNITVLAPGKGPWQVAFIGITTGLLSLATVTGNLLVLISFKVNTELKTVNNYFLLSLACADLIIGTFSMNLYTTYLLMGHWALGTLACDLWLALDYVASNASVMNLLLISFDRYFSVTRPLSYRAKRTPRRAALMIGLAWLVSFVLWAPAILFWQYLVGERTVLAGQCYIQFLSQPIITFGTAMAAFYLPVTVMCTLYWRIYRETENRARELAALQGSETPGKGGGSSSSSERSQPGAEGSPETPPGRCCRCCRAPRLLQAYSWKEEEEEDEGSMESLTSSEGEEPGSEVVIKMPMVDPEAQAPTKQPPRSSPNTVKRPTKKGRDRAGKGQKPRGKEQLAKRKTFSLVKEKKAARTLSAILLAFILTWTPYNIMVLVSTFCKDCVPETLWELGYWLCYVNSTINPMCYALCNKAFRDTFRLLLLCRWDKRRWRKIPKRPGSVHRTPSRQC

As to `CCOC(=O)c1ccc(O)c(O)c1`, the Potency entry in [1], in test [2], in test [3], in [4], in [5] and in test [6] was “inactive” each time. For the same molecule, the Potency entry in test [7], in test [8], in [9], in test [10], in test [11] and in test [12] was “inactive” in each case. The Potency result in test [13], in test [14], in [15], in [16], in test [17] and in [18] was “inactive” throughout.

In the case of `O=C(O)c1cc(N=Nc2ccc(S(=O)(=O)Nc3ccccn3)cc2)ccc1O`, the Potency result in test [1], in test [2], in [3], in test [4], in test [5] and in test [6] was “inactive” each time. The Potency entry in [7], in [8], in test [9], in test [10], in test [19] and in [14] was “inactive” throughout. Moreover, the Potency entry in test [16], in test [17] and in test [20] was “inactive” throughout.

In the case of `O=S(=O)(O)CCS`, the Potency result in test [1], in test [2], in test [3], in test [4], in test [5] and in [6] was “inactive” throughout. In addition, the Potency result in test [7], in test [8], in [9], in [10], in [19] and in test [14] was “inactive” each time. For the same molecule, the Potency result in test [15], in [16], in [17], in test [20] and in [18] was “inactive” in each case.

Regarding `O=S(=O)(O)CCN1CCN(CCO)CC1`, the Potency entry in test [1], in [2], in test [3], in test [4], in [5] and in [6] was “inactive” in each case. Besides, the Potency entry in test [7], in [8], in test [9], in test [10], in test [19] and in [11] was “inactive” each time. The Potency result in test [12], in [13], in test [14], in [16], in test [17] and in test [20] was “inactive” throughout. Moreover, the Potency entry in [18] was “inactive”.

Take `C#CC(O)CCC` (stereo unspecified): the Potency result in test [1], in [2], in [3], in test [4], in test [5] and in test [6] was “inactive” throughout. Further, the Potency entry in test [7], in test [8], in test [9], in test [10], in test [19] and in [11] was “inactive” throughout. Also, the Potency result in test [12], in test [13], in test [15], in [16], in test [17] and in test [20] was “inactive” each time.

As for `CCC(C)(C)C1CCC(OC)CC1` (stereo unspecified), the Potency result in test [1], in test [2], in test [3], in [4], in test [5] and in test [6] was “inactive” in each case. In addition, the Potency result in [7], in [8], in test [9], in [10], in test [11] and in test [12] was “inactive” throughout. Besides, the Potency result in test [13], in [14], in test [15], in [16], in test [17] and in [20] was “inactive” each time.

Consider `CC(C)Oc1ccc2c(=O)c(-c3ccccc3)coc2c1`, for which the Potency entry in test [1], in test [3], in test [4], in [5], in test [6] and in test [7] was “inactive” each time. Also, the Potency result in [8], in test [9], in [10], in test [19], in test [14] and in test [15] was “inactive” each time. The Potency entry in test [16], in test [17], in [20] and in test [18] was “inactive” throughout. The Potency in test [2] is 376 nM (active) and 266 nM (active).

Consider `O=C1OC[C@H](Cc2cccc(O)c2)[C@H]1Cc1cccc(O)c1`, for which the Potency entry in test [1], in test [2], in test [3], in [4], in [5] and in test [6] was “inactive” throughout. For the same molecule, the Potency entry in test [7], in test [8], in [9], in test [10], in test [11] and in test [12] was “inactive” in each case. For the same molecule, the Potency result in test [13], in [14], in [15], in test [16], in test [17] and in test [20] was “inactive” each time. Besides, the Potency entry in test [18] is “inactive”.
